Hit rate of the full screen: of about 370,000 compounds, about 4,700 (1.3%) were called active. This is one part of a sample in which actives are shown more often than they occur. Values without a mark were called inactive.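 The calls were made as follows: active = inhibition above the plate cutoff, the mean of all test compounds on that plate plus 3 SD (cut at about 35% in these data); inactive = the rest.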
Assay: binders of r(CAG) RNA repeats, primary screen, biochemical, fluorescence (AID 651821);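 also: 0% = DMSO alone and 100% = 100 µM mitoxantrone as full dye displacement; higher means more dye released from RNA so lower well fluorescence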
Conditions: r(CAG) RNA repeat, TO-PRO-1 dye displacement fluorescence; at 3 µM; active compounds read high
Compound `CCC1(CC(C)c2ccccc2)C(=O)NC(=O)NC1=O` (stereo not given) has an inhibition of 1.88%. With `CC/C(=N\NC(=O)c1ccccc1O)c1c(O)n(Cc2ccccc2)c(=O)[nH]c1=O` the inhibition was 80.1% (active). In the case of `O=C1NC(=O)N(Cc2ccco2)C(=O)/C1=C\c1ccc(-c2ccc(F)cc2)o1`, the inhibition is reported as 52.2% (active). `O=C(NC(=S)N1C[C@H]2C[C@H](C1)c1cccc(=O)n1C2)c1ccc(F)cc1` showed an inhibition of 0.97%. For `CC1=C(C(=O)Nc2ccccc2)SCCO1`, the inhibition was 5.19%. With `O=c1[nH]c(=O)n(Cc2ccccc2)c(O)c1/C=N/Nc1c(F)c(F)c(F)c(F)c1F` the inhibition was 0.55%. Work on `CN(C)C(=O)NC(O)C(Cl)(Cl)Cl` (stereo not given) yielded an inhibition of -3.56%. For `O=C1NC(=O)N(c2ccccc2)C(=O)/C1=C/c1ccc([N+](=O)[O-])s1`, the inhibition was 70.2% (active). For `COc1ccc2[nH]c3c(c2c1)CCN[C@H]3C`, the inhibition was 3.06%. Compound `CCCCn1c(O)c(C(CC)=NCc2ccco2)c(=O)[nH]c1=O` has an inhibition of -0.86%. For `COc1cc(OC)cc(C(=O)NCCN2CCC3(CC2)C(=O)NCN3c2ccccc2)c1`, the inhibition was 4.12%. Work on `Brc1ccc2c(c1)CNCc1cnnn1-2` yielded an inhibition of 0.59%. With `O=S(=O)(c1ccccc1)N1CCC2CCNC2C1` (stereo not given) the inhibition was 1.15%. For `Cc1cc(N2CCNC[C@@H]2C)ccc1N1CC[C@H](O)C1`, the inhibition was 3.47%. Compound `CCC(C)NC1(c2ccccc2)CCCCC1` (stereo not given) has an inhibition of 2.27%. Work on `COP(=O)(Sc1ccccc1)C(Cc1ccccc1)NC(=O)OCc1ccccc1` (stereo not given) yielded an inhibition of -1.61%. For `COc1ccc(N2C(=O)/C(=C/c3ccco3)C(=O)NC2=S)cc1`, the inhibition was 67.3% (active). Work on `Cc1ccccc1CCC[C@@H](CC1CCCCC1)CN(C)C(=O)Oc1ccccc1` yielded an inhibition of 6.44%. For `CCc1nnc(NS(=O)(=O)c2ccc(N=Cc3c(O)n(-c4ccccc4)c(=O)[nH]c3=O)cc2)s1`, the inhibition was 5.87%. With `CC(C)(C)c1ccc(CN2C(=O)CN=C(c3ccccc3)c3ccccc32)cc1` the inhibition was -3.15%. Work on `Clc1ccc([C@@H]2CC3CCC2N3)cn1` (stereo not given in full) yielded an inhibition of 1.8%. Compound `Cc1cc(=O)oc2c(C)c(OCC(=O)N3CCN(Cc4ccc5c(c4)OCO5)CC3)ccc12` has an inhibition of -1.14%. For `O=C1CC(=O)N(Cc2ccccc2)C(=O)N1CCCCCCN1C(=O)CC(=O)N(Cc2ccccc2)C1=O`, the inhibition was 68% (active). For `COc1ccc2c(c1)[C@]13CCCCC1C(C2)N(C)CC3` (stereo not given in full), the inhibition was 3.99%. With `COc1ccc2c(c1)[C@@]13CCCCC1[C@@H](C2)NCC3` (stereo not given in full) the inhibition was 37.9% (active). For `COc1ccc(CN2CCN(c3ccccc3F)CC2)c(OC)c1`, the inhibition was -4.43%. Compound `CS(=O)(=O)N1CCC2CCNC2C1` (stereo not given) has an inhibition of 0.17%. In the case of `O=c1[nH]c(=O)n(-c2ccccc2)c(O)c1C=NC12CN3CN(CN(C3)C1)C2`, the inhibition is reported as 2.56%. In the case of `O=Cc1cn(Cc2ccc(F)cc2Cl)c2ccccc12`, the inhibition is reported as -0.22%. `CCN(CC)C(=O)[C@@H]1C=C2c3cccc4[nH]c(Br)c(c34)C[C@H]2N(C)C1` gave an inhibition of 2.23%. For `Cc1ccsc1C(=O)C1CCCN(Cc2ccc(O)cc2)C1` (stereo not given), the inhibition was -1.2%. With `COc1cccc(N2C(=O)NC(=O)/C(=C\c3ccc([N+](=O)[O-])s3)C2=O)c1` the inhibition was 56% (active). Work on `COc1ccccc1OC(=O)c1ccc(C)c(S(=O)(=O)N2CCOCC2)c1` yielded an inhibition of -3.22%. `O=C1C2(Cl)C3(Cl)C4(Cl)C(Cl)(Cl)C5(Cl)C3(Cl)C1(Cl)C5(Cl)C24Cl` (stereo not given) showed an inhibition of 11.4%. With `C[N+]1(C)CCOC(O)(c2ccc(-c3ccc(C4(O)C[N+](C)(C)CCO4)cc3)cc2)C1` (stereo not given) the inhibition was 3.46%.
